Assay results taken from PubChem BioAssay AID1456 (Vanderbilt High Throughput Screening Facility, 2008).
The whole screen tested about 190,000 compounds, of which about 4,100 (2.2%) were called active.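 The calls were made as follows: active = thallium flux slope and its plate-corrected score both differing from the plate sample mean at a set confidence after two filtering rounds, in either direction; inactive = the rest.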 The sample as a whole holds a higher share of actives than the screen did.

Each molecule was assayed against Solute carrier family 12 member 5 (Homo sapiens) (UniProt Q9H2X9) (assay: modulation of human KCC2 ion transport – cell-based, HEK293 KCC2, FluoZin-2 fluorescence, MLSMR, primary screen (AID 1456;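 also: slope of fluorescence scaled to starting intensity during 10 to 20 s after thallium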)). Conditions: KCC2 cells, thallium flux FluoZin-2 fluorescence; at 10 µM.
Solute carrier family 12 member 5 (Homo sapiens), sequence (Q9H2X9 whole entry, looked up): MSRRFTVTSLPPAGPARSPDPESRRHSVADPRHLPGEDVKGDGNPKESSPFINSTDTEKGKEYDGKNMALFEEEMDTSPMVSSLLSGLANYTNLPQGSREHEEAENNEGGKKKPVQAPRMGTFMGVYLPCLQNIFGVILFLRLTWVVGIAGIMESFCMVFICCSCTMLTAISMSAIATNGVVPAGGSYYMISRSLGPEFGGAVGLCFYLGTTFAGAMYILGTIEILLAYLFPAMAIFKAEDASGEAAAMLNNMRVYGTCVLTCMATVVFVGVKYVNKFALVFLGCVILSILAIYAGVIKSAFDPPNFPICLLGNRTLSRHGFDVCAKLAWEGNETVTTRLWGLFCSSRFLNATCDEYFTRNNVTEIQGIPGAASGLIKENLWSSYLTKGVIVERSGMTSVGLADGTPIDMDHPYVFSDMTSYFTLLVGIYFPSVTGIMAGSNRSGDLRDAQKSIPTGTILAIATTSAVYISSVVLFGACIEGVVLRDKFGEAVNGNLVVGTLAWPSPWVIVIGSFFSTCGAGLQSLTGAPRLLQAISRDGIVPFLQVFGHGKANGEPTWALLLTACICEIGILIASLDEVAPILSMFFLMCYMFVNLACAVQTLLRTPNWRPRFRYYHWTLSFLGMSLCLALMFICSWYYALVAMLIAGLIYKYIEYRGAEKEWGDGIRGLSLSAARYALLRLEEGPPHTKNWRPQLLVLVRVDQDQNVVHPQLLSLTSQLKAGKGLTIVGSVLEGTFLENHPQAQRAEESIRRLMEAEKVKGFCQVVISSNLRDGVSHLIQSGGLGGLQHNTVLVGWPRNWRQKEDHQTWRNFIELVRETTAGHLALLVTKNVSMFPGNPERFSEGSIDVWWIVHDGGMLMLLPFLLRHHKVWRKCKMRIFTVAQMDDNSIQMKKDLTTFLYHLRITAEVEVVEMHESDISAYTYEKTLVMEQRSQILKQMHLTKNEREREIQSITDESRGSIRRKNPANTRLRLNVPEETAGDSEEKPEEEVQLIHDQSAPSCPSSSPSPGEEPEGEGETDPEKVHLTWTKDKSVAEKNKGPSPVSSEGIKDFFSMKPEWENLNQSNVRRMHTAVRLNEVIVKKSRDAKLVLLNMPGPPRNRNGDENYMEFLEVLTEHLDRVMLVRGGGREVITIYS
`CCCCNC(=O)c1ccc(-n2c(=S)[nH]c3ccccc3c2=O)cc1` was tested, and the B-score of Tl+ flux slope (higher = more flux/activation; lower = inhibition) was 1.81 (inactive).
With `CCC(C(=O)OCC(=O)Nc1ccc(C(=O)Nc2ccc(OC)cc2)cc1)c1ccccc1` (stereo not drawn) the B-score of Tl+ flux slope (higher = more flux/activation; lower = inhibition) was -0.012 (inactive).
`O=C(c1cc(-c2cccc(O)c2)on1)N1CCc2ccccc2C1` was tested, and the B-score of Tl+ flux slope (higher = more flux/activation; lower = inhibition) was -2.87 (inactive).
For `Cn1c(CCCOc2ccc(Cl)cc2Cl)n[nH]c1=S`, the B-score of Tl+ flux slope (higher = more flux/activation; lower = inhibition) was -7.28 (active).
In the case of `COc1ccc(CNC(=O)CCC(=O)Nc2nnc(C(C)C)s2)cc1`, the B-score of Tl+ flux slope (higher = more flux/activation; lower = inhibition) is reported as 0.0451 (inactive).
With `CCOc1ccccc1N1CN(Cc2ccccc2)CNC1=S` the B-score of Tl+ flux slope (higher = more flux/activation; lower = inhibition) was -0.426 (inactive).
`CSc1ncnc2sc(C)c(C)c12` was tested, and the B-score of Tl+ flux slope (higher = more flux/activation; lower = inhibition) was 8.38 (active).
For `O=S(=O)(NC(=S)Nc1ccccc1)c1ccc(F)cc1`, the B-score of Tl+ flux slope (higher = more flux/activation; lower = inhibition) was 0.866 (inactive).
For `CCNC(=S)N1CCN(C(=O)c2ccco2)CC1`, the B-score of Tl+ flux slope (higher = more flux/activation; lower = inhibition) was 0.133 (inactive).
`CCc1nnc(NC(=O)c2sc3nc(C)cc(COC)c3c2N)s1` was tested, and the B-score of Tl+ flux slope (higher = more flux/activation; lower = inhibition) was 0.922 (inactive).
`NCCCCCC(=O)N/N=C/c1ccc2nccnc2c1` was tested, and the B-score of Tl+ flux slope (higher = more flux/activation; lower = inhibition) was 1.4 (inactive).
For `Cc1ccc(C)c(NC(=S)NNC(=S)Nc2ccc(C(C)C)cc2)c1`, the B-score of Tl+ flux slope (higher = more flux/activation; lower = inhibition) was 4.26 (active).
In the case of `O=C(Nc1ccn(Cc2ccccc2)n1)c1cccc(F)c1`, the B-score of Tl+ flux slope (higher = more flux/activation; lower = inhibition) is reported as -4.17 (active).
In the case of `COc1ccc(F)cc1S(=O)(=O)N1CCCCC1`, the B-score of Tl+ flux slope (higher = more flux/activation; lower = inhibition) is reported as -0.191 (inactive).
`Cc1nn(-c2ccccc2)c(=O)c2noc(C)c12` was tested, and the B-score of Tl+ flux slope (higher = more flux/activation; lower = inhibition) was -0.0422 (inactive).
`Cc1ccc(F)cc1NC(=O)N1CCCN(c2ccc(C(F)(F)F)cn2)CC1` was tested, and the B-score of Tl+ flux slope (higher = more flux/activation; lower = inhibition) was 0.46 (inactive).
In the case of `O=C(COC(=O)CNC(=O)c1ccco1)Nc1ccc(F)cc1`, the B-score of Tl+ flux slope (higher = more flux/activation; lower = inhibition) is reported as 0.652 (inactive).
In the case of `NNC(=O)c1ccc(COCC(F)(F)C(F)F)cc1`, the B-score of Tl+ flux slope (higher = more flux/activation; lower = inhibition) is reported as 0.0302 (inactive).
For `CCOC(=O)c1ccc(NC(=O)CSc2ncccn2)cc1`, the B-score of Tl+ flux slope (higher = more flux/activation; lower = inhibition) was 1.85 (inactive).
For `COc1ccc(-c2onc(C)c2-c2ccc3c(c2)OCCO3)c(O)c1`, the B-score of Tl+ flux slope (higher = more flux/activation; lower = inhibition) was 0.0687 (inactive).
`O=S(=O)(c1ccc(Cl)cc1)N1CCCN(c2ccc(C(F)(F)F)cn2)CC1` was tested, and the B-score of Tl+ flux slope (higher = more flux/activation; lower = inhibition) was -0.0306 (inactive).
In the case of `CN(C)S(=O)(=O)c1cccc(NC(=S)NCc2ccc3c(c2)OCO3)c1`, the B-score of Tl+ flux slope (higher = more flux/activation; lower = inhibition) is reported as -0.00969 (inactive).
For `C(=N/Nc1cc(N2CCOCC2)nc(N2CCOCC2)n1)/c1ccccc1`, the B-score of Tl+ flux slope (higher = more flux/activation; lower = inhibition) was -0.154 (inactive).
`Cc1cccc(NC(=O)/C(=C\c2ccco2)NC(=O)c2ccccc2)c1` was tested, and the B-score of Tl+ flux slope (higher = more flux/activation; lower = inhibition) was 0.0694 (inactive).
`O=C(NC1CC1)c1ccc2c(c1)NC(=O)c1ccccc1S2` was tested, and the B-score of Tl+ flux slope (higher = more flux/activation; lower = inhibition) was -0.0671 (inactive).
`CC(OC(=O)c1ccccc1N1C(=O)C2C3CCC(C3)C2C1=O)C(=O)c1ccccc1` (stereo not drawn) was tested, and the B-score of Tl+ flux slope (higher = more flux/activation; lower = inhibition) was 0.138 (inactive).
In the case of `CCCc1nc2sc3c(c2c(=O)n1NC(=O)CCCl)CCCC3`, the B-score of Tl+ flux slope (higher = more flux/activation; lower = inhibition) is reported as -1.28 (inactive).
With `O=C(/C=C/c1cccc([N+](=O)[O-])c1)NCCSCc1ccco1` the B-score of Tl+ flux slope (higher = more flux/activation; lower = inhibition) was 0.313 (inactive).
In the case of `CC1Cc2ccccc2N1S(=O)(=O)c1ccc(Cl)nc1` (stereo not drawn), the B-score of Tl+ flux slope (higher = more flux/activation; lower = inhibition) is reported as -1.44 (inactive).
In the case of `O=C(Nc1ccccc1F)C1C2C=CC3(O2)C1C(=O)N(c1cccnc1)C3C(=O)NC1CCCCC1` (stereo not drawn), the B-score of Tl+ flux slope (higher = more flux/activation; lower = inhibition) is reported as -6.39 (active).
With `Cc1cccc(NC(=S)NC(=O)c2ccc(Br)o2)c1` the B-score of Tl+ flux slope (higher = more flux/activation; lower = inhibition) was 143 (active).
For `C=CCNC(=O)COC(=O)CNC(=O)c1cc(Cl)cc([N+](=O)[O-])c1`, the B-score of Tl+ flux slope (higher = more flux/activation; lower = inhibition) was 0.057 (inactive).
For `COc1ccc(-c2csc(NC3OC(=O)c4ccccc43)n2)cc1` (stereo not drawn), the B-score of Tl+ flux slope (higher = more flux/activation; lower = inhibition) was 0.605 (inactive).
With `CC(NC(=O)C(C)(C)C)C(c1cccs1)N1CCN(Cc2ccccc2)CC1` (stereo not drawn) the B-score of Tl+ flux slope (higher = more flux/activation; lower = inhibition) was 0.428 (inactive).
`COc1cc(/C=N/n2c(C)n[nH]c2=S)ccc1OCc1ccccc1` was tested, and the B-score of Tl+ flux slope (higher = more flux/activation; lower = inhibition) was 0.899 (inactive).
In the case of `CC(C)n1c(O)c(N=Nc2ccccn2)c2ccccc21`, the B-score of Tl+ flux slope (higher = more flux/activation; lower = inhibition) is reported as 5.67 (active).
With `Cc1ccc(Cn2c(NC(=O)c3ccco3)nc3ccccc32)cc1` the B-score of Tl+ flux slope (higher = more flux/activation; lower = inhibition) was 1.11 (inactive).
In the case of `CC(=O)N/C(=C\c1ccc(F)cc1)C(=O)NC(Cc1ccccc1)C(=O)O` (stereo not drawn), the B-score of Tl+ flux slope (higher = more flux/activation; lower = inhibition) is reported as 0.0184 (inactive).
`Nc1cccc(S(=O)(=O)Nc2ccc(SC(F)F)cc2)c1` was tested, and the B-score of Tl+ flux slope (higher = more flux/activation; lower = inhibition) was -0.199 (inactive).
In the case of `Cc1cccc(-n2c(=O)c3c(C)c(C)sc3n(CC(N)=O)c2=O)c1`, the B-score of Tl+ flux slope (higher = more flux/activation; lower = inhibition) is reported as 0.771 (inactive).
With `CCOC(=O)C1CCN(c2c(Nc3cc(C)cc(C)c3)c(=O)c2=O)CC1` the B-score of Tl+ flux slope (higher = more flux/activation; lower = inhibition) was 0.776 (inactive).
With `CN(c1ccccc1)S(=O)(=O)c1ccc(Cl)c(C(=O)OCC(=O)NCc2ccco2)c1` the B-score of Tl+ flux slope (higher = more flux/activation; lower = inhibition) was -3.28 (inactive).
With `Cc1onc(-c2ccccc2)c1C(=O)N1CCOCC1` the B-score of Tl+ flux slope (higher = more flux/activation; lower = inhibition) was 0.00257 (inactive).
For `Fc1cc(F)c2nc(N3CCOCC3)sc2c1`, the B-score of Tl+ flux slope (higher = more flux/activation; lower = inhibition) was -0.123 (inactive).
With `O=C1NC(c2cccc(Cl)c2)Nc2ccccc21` (stereo not drawn) the B-score of Tl+ flux slope (higher = more flux/activation; lower = inhibition) was 0.445 (inactive).
For `CC(=O)c1c(C)[nH]c(=S)c(C#N)c1-c1ccc(F)cc1`, the B-score of Tl+ flux slope (higher = more flux/activation; lower = inhibition) was 0.0246 (inactive).
In the case of `CCNC(=S)N1CCN(CCN=CC2=C(O)CC(C)(C)CC2=O)CC1`, the B-score of Tl+ flux slope (higher = more flux/activation; lower = inhibition) is reported as -0.763 (inactive).
In the case of `CC(C)=NN1C(=O)c2ccccc2NC1(C)C`, the B-score of Tl+ flux slope (higher = more flux/activation; lower = inhibition) is reported as 0.347 (inactive).
In the case of `COc1ccc(NC(=O)CCN2C(=O)/C(=C/c3ccc4c(c3)OCO4)SC2=S)cc1`, the B-score of Tl+ flux slope (higher = more flux/activation; lower = inhibition) is reported as -1.33 (inactive).
In the case of `CC(Oc1ccc2ccccc2c1)C(=O)NNC(=S)NC(=O)c1ccco1` (stereo not drawn), the B-score of Tl+ flux slope (higher = more flux/activation; lower = inhibition) is reported as 25.4 (active).
With `O=C(Nc1ccncc1)c1cc2ccccc2o1` the B-score of Tl+ flux slope (higher = more flux/activation; lower = inhibition) was 2.22 (inactive).
`C=CCN(C(=O)Nc1ccc2c(c1)nc(C)n2C)c1ccccc1` was tested, and the B-score of Tl+ flux slope (higher = more flux/activation; lower = inhibition) was -0.205 (inactive).
`CCCNc1c(N)c(=O)c1=O` was tested, and the B-score of Tl+ flux slope (higher = more flux/activation; lower = inhibition) was 0.441 (inactive).
In the case of `CC1CCCN(S(=O)(=O)c2ccc(C(=O)Nc3nnc(-c4ccncc4)o3)cc2)C1` (stereo not drawn), the B-score of Tl+ flux slope (higher = more flux/activation; lower = inhibition) is reported as -0.0172 (inactive).
`Cc1nnc(C)c2c(C)n(N)c(C)c12` was tested, and the B-score of Tl+ flux slope (higher = more flux/activation; lower = inhibition) was 0.198 (inactive).
In the case of `O=C(C1CCN(c2nnc(-n3cccc3)s2)CC1)N1CCc2ccccc2C1`, the B-score of Tl+ flux slope (higher = more flux/activation; lower = inhibition) is reported as -3.67 (active).
In the case of `CC(=O)Nc1nc2ccccc2n1Cc1ccc(C)cc1`, the B-score of Tl+ flux slope (higher = more flux/activation; lower = inhibition) is reported as 0.76 (inactive).
For `CNC(=O)/C(=C\C=C\c1ccccc1)NC(=O)c1ccc([N+](=O)[O-])cc1`, the B-score of Tl+ flux slope (higher = more flux/activation; lower = inhibition) was -6.01 (active).
In the case of `Cc1ccc2c(C)c(C(=O)N3CCC(N4CCC(C(=O)NC5CC5)CC4)CC3)oc2c1`, the B-score of Tl+ flux slope (higher = more flux/activation; lower = inhibition) is reported as -1.04 (inactive).
With `Cc1cc(-c2n[nH]c(=S)n2/N=C/c2ccco2)n[nH]1` the B-score of Tl+ flux slope (higher = more flux/activation; lower = inhibition) was -0.111 (inactive).
`COc1cc(OC)cc(C(=O)NC(=S)N2CCN(c3ccc(C(F)(F)F)cc3[N+](=O)[O-])CC2)c1` was tested, and the B-score of Tl+ flux slope (higher = more flux/activation; lower = inhibition) was 6.75 (active).
For `O=S(=O)(c1ccc(F)cc1)N1CCN(C(=S)NC2CCCC2)CC1`, the B-score of Tl+ flux slope (higher = more flux/activation; lower = inhibition) was -0.0466 (inactive).
In the case of `Cc1cc(C)cc(NC(=O)NC2CCN(CC(=O)Nc3cccc(Cl)c3C)CC2)c1`, the B-score of Tl+ flux slope (higher = more flux/activation; lower = inhibition) is reported as 0.963 (inactive).
In the case of `O=c1c2ccccc2[nH]c(=S)n1CCN1CCC(=C(c2ccc(F)cc2)c2ccc(F)cc2)CC1`, the B-score of Tl+ flux slope (higher = more flux/activation; lower = inhibition) is reported as 8.36 (active).
For `CCOc1ccc(NS(=O)(=O)c2ccc(C)c(C(N)=O)c2)cc1`, the B-score of Tl+ flux slope (higher = more flux/activation; lower = inhibition) was -0.277 (inactive).
In the case of `O=C(OCN1C(=O)c2ccccc2C1=O)/C(=C\c1ccco1)NC(=O)c1ccccc1`, the B-score of Tl+ flux slope (higher = more flux/activation; lower = inhibition) is reported as 0.982 (inactive).
With `c1cncc(-c2nnc3n2C2(CCCCC2)Cc2ccccc2-3)c1` the B-score of Tl+ flux slope (higher = more flux/activation; lower = inhibition) was 4.46 (active).
With `C=CCNC(=S)N1CCc2[nH]c3ccccc3c2C1` the B-score of Tl+ flux slope (higher = more flux/activation; lower = inhibition) was -0.783 (inactive).
